NS1 function inh = blocks influenza NS1 protein function; AID 2326; 270,000 compounds, 0.4% hits; Potency, µM (doses to about 46.1 µM), for the others: top-dose activity, positive = more growth; calls by dose curve; also: potency is read from the fitted curve at half-maximal effect; actives are rising curves; nearly all actives have a fitted effect of over 50% in size
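S. cerevisiae expressing influenza A NS1, grown in glucose, washed, then diluted 1:100 into pH 6.0 -URA galactose medium with 23 nl compound. Growth recovery read as OD600; NS1-free strain serves as control.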
Pf growth 96h = P. falciparum growth inhibition at 96 hours | 320,000 compounds, 6.9% hits | Potency, µM (highest dose often 28.7 µM), for inactives: at the top dose activity change, negative = inhibition, actives largely listed as inhibitors | P. falciparum luciferase reporter growth, 96 h; also: potency is read from the fitted curve at half-maximal effect; % is scaled to controls: 0 for no effect and ±100 for the full control effect
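P. falciparum expressing integrated firefly luciferase grown in erythrocytes (2% hematocrit, 0.05% parasitemia final) with compounds for 96 hours at 37 C, 5% CO2. Growth inhibition read as loss of luminescence after adding luciferase detection reagent.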
Cycloheximide cs = counter-screen hit for Shiga toxin inhibitors, cycloheximide; cell reporter, cycloheximide protein synthesis inhibition counterscreen; AID 2314; 300,000 compounds, 12% hits; max response, %; in the data active = max response mostly above about 13%, no sharp cut-off; inactive = mostly below about 14%; also: read at 38.3 µM for the half of the compounds with a filed dose; 0% is about no effect
Shiga toxin inh = blocks Shiga toxin action in Vero cells | Vero cells, Shiga toxin protein synthesis inhibition reporter | inhibition, % at 38.7 µM | 290,000 compounds, 9.2% hits | AID 2315; in the data active = inhibition mostly above about 28%, no sharp cut-off; inactive = mostly below about 43%; also: 0% is about no effect
Pf growth 48h = inhibits P. falciparum growth in the first generation, 48 h | AID 504832 | Potency, µM (top dose mostly 28.7 µM), without a hit: at the highest dose activity change, negative = inhibition, most hits filed as inhibitors | P. falciparum luciferase growth in erythrocytes, 48 h | 310,000 compounds, 5.9% hits; also: potency is read from the fitted curve at half-maximal effect; % is scaled to controls: 0 for no effect and ±100 for the full control effect
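Luminescence readout; reporter = integrated firefly luciferase in P. falciparum. RBC culture at 2% hematocrit, 0.1% parasitemia final, 37 C/5% CO2; decreased signal taken as growth inhibition.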
Starred values were filed as active, the others as inactive; u = inconclusive; x = not tested or not shown. A selection: hits, their analogues and other compounds. The true share with any hit is near 21%. Unless noted, calls follow the shape of the dose curve; as a rule, active = well fitted inhibition curve with a large enough effect; inconclusive = small, poorly fitted or top-dose-only effect, or another doubt; inactive = no such curve, though single readings can be large or run the other way.

SMILES	NS1 function inh	Pf growth 96h	Cycloheximide cs	Shiga toxin inh	Pf growth 48h
O=C1NC(=Nc2ccccc2)SC1Cc1ccccc1 (configuration not stated)	12%	-3%	1	-13	69%
O=C(NCCC1CCCC1)c1cccs1	-55%	-24%	40*	45*	87%
COc1cccc(CN(C)C(=O)c2ccc(NC(=O)CC3SC(N4CCCC4)=NC3=O)cc2)c1OC (configuration not stated)	x	6.6µM*	x	x	u
Cc1ccc2c(c1)C1CN(C)CCC1N2C(=O)c1ccco1 (configuration not stated)	u	x	7	-5	32%
COc1ccc(/C=C2\NC(=S)N(CC3CCCO3)C2=O)c(OC)c1C (configuration not stated)	-6%	3%	13	3	x
CCOC(=O)N1CCC(N2C(=O)c3ccccc3C2Nc2ccc(S(=O)(=O)N3CCCCC3)cc2)CC1 (configuration not stated)	x	u	-2	-13	u
Cn1cncc1C#Cc1c(C=O)n(C)c2ccccc12	x	u	x	x	12µM*
CCOC(=O)c1[nH]c(COC(=O)CCCOc2ccccc2)c(C(=O)OCC)c1C	-4%	u	3	1	13µM*
O=C(Cn1ncc(N2CCOCC2)c(Cl)c1=O)c1ccc(Cl)cc1	-2%	95%	18	18	37%
Cc1cc(NC(=O)CSCC(=O)OCc2nnc(-c3ccccc3)o2)no1	0%	26%	16*	30	22%
CC1(C)CCC(=O)N2CC[C@H]3C[C@H](OC(=O)Nc4ccc5c(c4)OCO5)C[C@@H]1[C@H]32	-5%	115%	20*	23*	23%
Cc1nc2cc(-c3ccccc3)nn2c(N)c1-c1ccccc1	x	399%	x	x	171%
CC(=O)c1ccccc1NC(=O)COC(=O)/C(=C/c1ccccc1)n1nnnc1C	-14%	2.1µM*	-3	-8	5.9µM*
CCc1cc(C(=O)OC)c(NC(=O)CN2CCN(C(=O)c3ccco3)CC2)s1	5%	u	-1	-7	1.7µM*
Cc1cc(S(=O)(=O)N2CCN(c3ccc(F)cc3)CC2)c(C)s1	-21%	u	-2	-6	x
Cn1c(=O)cc(OCC(=O)NCCCN2CCN(c3cccc(Cl)c3)CC2)c2ccccc21	-1%	12µM*	-4	-17	u
COc1ccc(CC(=O)Nc2c3c(nn2-c2cccc(C)c2C)CS(=O)C3)cc1OC (configuration not stated)	-7%	2.6µM*	-2	-3	16%
O=C(NC1CC2CCCC(C1)N2CC(=O)N1CCCc2ccccc21)C1CCCCC1 (configuration not stated)	-3%	15µM*	1	-3	-9%
CN(C)c1cc[n+](CC(O)C[n+]2ccc(N(C)C)cc2)cc1	x	4.7µM*	x	x	9.3µM*
COc1cc(C(=O)O/N=C(\N)c2ccncc2)cc(OC)c1OC	8%	u	-3	16	9.3µM*
CCCS/C(N)=N/N=C/c1ccccc1O	-56%	x	38*	50*	164%
CCN(CC)C(=O)/C(=C/c1cccc([N+](=O)[O-])c1)NC(=O)c1ccco1	x	u	-3	-12	5%
COc1cc(/C=C2\N=C(C)OC2=O)cc(OC)c1OC	10%	5%	-1	-12	1%
COc1ccc(C2=Nn3c(nnc3-c3cc(OC)ccc3OC)SC2)cc1	x	x	-5	-8	x
CCN(CC)c1ccc(C=C2C(=O)OC(c3ccccc3)OC2=O)cc1 (configuration not stated)	x	-28%	16	40	19%
SMILES	NS1 function inh	Pf growth 96h	Cycloheximide cs	Shiga toxin inh	Pf growth 48h
O=C(CSc1nccn1Cc1ccco1)Nc1cccc(F)c1	-4%	44%	27*	39*	1%
O=C(C[n+]1ccccc1)N/N=C/c1ccccc1F	x	-25%	-3	-7	0%
CCN(CC)CCNC(=O)CNC(=S)N(CCCN1CCOCC1)Cc1cccs1	-1%	1.7µM*	-2	-16	0%
O=C(COC(=O)[C@@H]1CCCN1C(=O)c1cccs1)Nc1ccc(F)cc1[N+](=O)[O-]	x	26%	6	-18	5%
COc1ccc(N(CC(=O)Nc2ccccc2C(=O)N2CCOCC2)S(=O)(=O)c2ccc(F)cc2)cc1	-14%	10µM*	5	1	-1%
COc1ccc(CCC(=O)N/N=C\c2cccs2)cc1	x	56%	21	-3	9.3µM*
O=C(O)c1ccc(NC(=O)C2C3CCC(O3)C2C(=O)O)cc1 (configuration not stated)	10%	36%	1	x	63%
CCn1ccnc1CN(C)C(=O)CCc1nnc(CCCc2ccccc2)o1	-7%	-17%	10	20	u
COc1ccc(NC(=O)NC2CCCc3ccccc32)cc1OC (configuration not stated)	-5%	-23%	33*	31*	137%
O=C(CN1CCOCC1)Nc1ncc(Cc2cccc(Cl)c2Cl)s1	-17%	2%	-2	14	-13%
Cc1ccc(C(=O)CCC(=O)NNC(=O)c2ccccc2O)cc1	x	-10%	x	x	u
Cc1ccccc1C(=O)O/N=C1\CCS(=O)(=O)c2sccc21	6%	41%	39*	83*	149%
Cc1ccc(S(=O)(=O)N(C)C)cc1NC(=O)COC(=O)/C(=C/c1ccc(F)cc1)c1cccs1	u	-3%	-4	14	2%
COC(=O)N[C@H](c1ccccc1)[C@@]1(C)C[C@@H]1[C@@H](C)C(=O)Nc1ccc2ccccc2c1	x	x	3	-2	x
NC(=O)C[C@H](N)c1cn([C@@H](CC(N)=O)C(=O)N2CCNCC2)nn1	x	101%	x	x	-3%
COc1cccc2cc(CC(=O)c3ccccc3)c(=O)oc12	5%	6%	18	44*	85%
C=C(C)CNC(=O)CCc1nnc(Cc2cccc(C(F)(F)F)c2)o1	-7%	-1%	44*	123*	17%
CCOC(=O)c1c(C=O)c(C)n(Cc2ccccc2Cl)c1C	-53%	x	10	11	3.3µM*
O=C(Nc1ccc2c(c1)OCCO2)N1CCN(c2ccccc2)CC1	-10%	45%	20*	47*	38%
CC1CCCC(N2CCN(C(=O)c3cccc(F)c3)CC2)C1 (configuration not stated)	-13%	-14%	-3	-4	x
CCC(C)C(=O)Nc1nc(C)c(-c2csc(Nc3ccccc3OC)n2)s1 (configuration not stated)	20%	12µM*	-4	-14	9.3µM*
CCn1ncc(C2=NOC(C(=O)NCC(C)C)C2)c1C (configuration not stated)	0%	x	-2	-14	x
COc1cccc(S(=O)(=O)Nc2ccc(C(=O)N3CCOCC3)cc2)c1	3%	x	0	-11	-21%
C/C(=N\Nc1ccc(Cl)c(C(=O)O)c1)c1cccs1	0%	7%	32*	90*	u
CC1CC(OP(O)(=S)c2ccc(N(C)C)cc2NC(=O)c2cccs2)CC(C)(C)C1 (configuration not stated)	4%	-8%	31*	32	-22%

Screening results from PubChem BioAssay.
